# Data reported in the OligoGym collection.
# Target: CBL
# Experiment: pooled miR-30 sensor sort-seq; sequence = guide strand
# Conditions: shRNA
# Note: reference of the scale not given here.
row,Sequence,sensor-assay potency score (higher = more potent)
1,TTATACATTGCTTCATACGTAC,-0.141
2,TTGAGGGAACACATACTCGCTG,-0.612
3,TTGCTTAGTTTTCTTCATCAAA,-1.12
4,TTATTGTGAGGGATTGTCTGGA,0.335
5,TACAGCTATCAATCTGCTGGTC,-0.313
6,TTGGGTTCTGACACAACCGCAC,0.227
7,TTCAGAGTTGATTCTCCGCGGG,-0.689
8,TGAGGGAACACATACTCGCTGC,-0.456
9,TTTATTGTGAGGGATTGTCTGG,-0.649
10,ATACGTACAGCTATCAATCTGC,0.514
11,AAATTCTCCATAAACACCCTAA,-0.0479
12,TCACCATCCAGAGACAACCAGC,-1.24
13,TATCTGAGAGAGTTCGGCGGGC,-0.0196
14,TTGTTGTAGGATCACCATCCAG,-1.34
15,TATCTTGACAAGATAGTACGGA,0.0663
